Several values for one entry are separate records, joined by “and”; a condition that tells them apart may be missing. Equal entries are not always repeated. Results filed as inconclusive are left out. Some structures have more than one record in an assay (separate samples or runs), and their calls can disagree. Activity calls are given as the source filed them. Rule for the calls, unless noted: active = hit-call score of the fitted dose curve at least 0.9, where 1 is the maximum; inactive = score below 0.9.
How the values were obtained:
[1] = read-out: Tumor necrosis factor (Homo sapiens) (UniProt P01375); test: BSK_BT_xTNFa: BioMAP Diversity Plus: BT Assay for Tumor necrosis factor alpha (TNF-alpha) Biomarker Activity (AID 2284230); details: primary human B cells with PBMC
Procedure, shortened: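 Compounds were added to a B cell plus PBMC co-culture, and after 24 h secreted TNF-alpha was quantified with Luminex xMAP technology, with responses fitted upward from the DMSO control.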

[2] = read-out: Vascular cell adhesion molecule 1 (VCAM1), VCAM1 (gene 7412); test: BSK_MyoF_VCAM1: BioMAP Diversity Plus: MyoF Assay for Vascular cell adhesion molecule 1 (VCAM1) Biomarker Activity (AID 2284231); details: primary human lung fibroblasts
Procedure, shortened: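 Primary human lung fibroblasts (BioMAP MyoF system) dosed with chemical, VCAM-1 measured by ELISA 24 hours later. Fitted in the positive direction against DMSO; parallel SRB staining assessed cytotoxicity.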

[3] = read-out: Collagen I, COL1A1 (gene 1277); test: BSK_MyoF_CollagenI: BioMAP Diversity Plus: MyoF Assay for Collagen I Biomarker Activity (AID 2284238); details: primary human lung fibroblasts
Procedure, shortened: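 Primary human lung fibroblasts (MyoF system) treated 24 h; Collagen I quantified by ELISA and fitted in positive direction against DMSO. Parallel SRB total-protein staining assessed overt cytotoxicity.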

[4] = read-out: Collagen III, COL3A1 (gene 1281); test: BSK_MyoF_CollagenIII: BioMAP Diversity Plus: MyoF Assay for Collagen III Biomarker Activity (AID 2284239); details: primary human lung fibroblasts
Procedure, shortened: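 Primary human lung fibroblasts (BioMAP MyoF system) exposed 24 h. Collagen III measured by ELISA; positive-direction fit relative to DMSO.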

[5] = read-out: Actin alpha 1 (ACTA1), ACTA1 (gene 58); test: BSK_MyoF_ACTA1: BioMAP Diversity Plus: MyoF Assay for Actin alpha 1 (ACTA1) Biomarker Activity (AID 2284244); details: primary human lung fibroblasts
Procedure, shortened: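 ELISA read-out of a-SMA in primary human lung fibroblast cultures, 24 h post-dosing. Activity scored in the positive direction versus DMSO baseline.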

[6] = read-out: Basic fibroblast growth factor (bFGF), FGF2 (gene 2247); test: BSK_MyoF_bFGF: BioMAP Diversity Plus: MyoF Assay for Basic fibroblast growth factor (bFGF) Biomarker Activity (AID 2284246); details: primary human lung fibroblasts
Procedure, shortened: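 Primary human lung fibroblast culture, 24 h compound exposure; ELISA read-out of bFGF. Positive-direction fit vs DMSO baseline. Cytotoxicity: SRB stain (0.1% SRB, 10% TCA fixation, 560 nm) in parallel wells.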

[7] = read-out: Collagen IV, COL4A1 (gene 1282); test: BSK_MyoF_CollagenIV: BioMAP Diversity Plus: MyoF Assay for Collagen IV Biomarker Activity (AID 2284247); details: primary human lung fibroblasts
Procedure, shortened: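 ELISA read-out of Collagen IV in lung fibroblast cultures, 24 h post-dosing; gain of signal relative to DMSO vehicle baseline defines activity.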

[8] = CCTE_Mundy_HCI_hNP1_Casp3_7: CCTE's Caspase-Glo 3/7 Assay in human neuroprogenitor cells for Apoptosis, Mundy Lab (AID 2284240)
Procedure, shortened: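 Luminescent caspase-3/7 readout, 26.5 h post-dose, in human neural progenitor cells from WA09 embryonic stem cells. Cells grew 40–44 h at 37 °C, 5% CO2 before chemical addition. Activity analysed as signal increase over DMSO baseline.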

[9] = CCTE_Mundy_HCI_hNP1_CellTiter: CCTE's Cell Titer-Glo 2 Assay in human neuroprogenitor cells for Viability, Mundy Lab (AID 2284241; active = hit-call score of the fitted dose curve at least 0.9, where 1 is the maximum)
Procedure, shortened: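 Viability read as luminescent ATP content (CellTiter-Glo, 30 min room temperature) twenty-four hours after dosing, relative to DMSO. Cells: WA09-derived hNP1 neuroprogenitors on poly-L-ornithine/laminin, plated 40 to 44 hours before chemical.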

[10] = read-out: Monokine induced gamma interferon (MIG), CXCL9 (gene 4283); test: BSK_KF3CT_MIG: BioMAP Diversity Plus: KF3CT Assay for Monokine induced gamma interferon (MIG) Biomarker Activity (AID 2284248); details: primary human keratinocytes with fibroblasts
Procedure, shortened: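 Human keratinocyte–foreskin fibroblast co-culture; MIG measured by ELISA 24 h after chemical dosing, fitted upward versus DMSO. Cytotoxicity was assessed in parallel cultures by SRB total-protein staining read at 560 nm.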

[11] = read-out: Vascular cell adhesion molecule 1 (VCAM1), VCAM1 (gene 7412); test: BSK_BF4T_VCAM1: BioMAP Diversity Plus: BF4T Assay for Vascular cell adhesion molecule 1 (VCAM1) Biomarker Activity (AID 2284249); details: primary human bronchial epithelial cells with fibroblasts
Procedure, shortened: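 Cell-surface VCAM-1 quantified by ELISA after 24 h chemical exposure of human bronchial epithelial/dermal fibroblast co-cultures, with SRB staining in parallel wells for cytotoxicity; DMSO baseline, positive-direction fitting.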

[12] = read-out: Collagen I, COL1A1 (gene 1277); test: BSK_hDFCGF_CollagenI: BioMAP Diversity Plus: hDFCGF Assay for Collagen I Biomarker Activity (AID 2284250); details: primary human foreskin fibroblasts
Procedure, shortened: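 ELISA read-out of Collagen I in human dermal foreskin fibroblast cultures, 24 h after dosing. Gain of signal versus DMSO vehicle defines activity.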

[13] = read-out: Plasminogen activator inhibitor-1 (PAI1), SERPINE1 (gene 5054); test: BSK_KF3CT_PAI1: BioMAP Diversity Plus: KF3CT Assay for Plasminogen activator inhibitor-1 (PAI1) Biomarker Activity (AID 2284252); details: primary human keratinocytes with fibroblasts
Procedure, shortened: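 Keratinocyte + dermal fibroblast co-culture (human primary); 24 h post-dose; PAI-1 by ELISA; gain-of-signal fit vs DMSO control.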

[14] = read-out: Monocyte Chemoattractant Protein-1 (MCP1), CCL2 (gene 6347); test: BSK_IMphg_MCP1: BioMAP Diversity Plus: IMphg Assay for Monocyte Chemoattractant Protein-1 (MCP1) Biomarker Activity (AID 2284253); details: primary human endothelial cells with macrophages
Procedure, shortened: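 ELISA readout of MCP-1 at 24 hours in IMphg co-cultures of venular endothelial cells and macrophages, normalised to DMSO; parallel cultures stained with sulforhodamine B for overt cytotoxicity.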

[15] = TAMU_HCS_1.5hr_SingleDonor1434_Cytotoxicity: Cytotoxicity Assessment using High-content Screening (HCS) Fluorescent Imaging for the Texas A&M University (TAMU) 1.5-hr Human Induced Pluripotent Stem Cell (iPSC)-derived Cardiotoxicity Assay (AID 2284234; active = hit-call score of the fitted dose curve at least 0.9, where 1 is the maximum)
Procedure, shortened: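 Nuclear counts from Hoechst 33342 imaging define cytotoxicity here, with EC10 (10% cell-count loss relative to DMSO) as point of departure. iPSC cardiomyocytes received 0.2-100 uM test chemical in 0.5% DMSO for 1.5 h at 37 C.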

[16] = TAMU_PeakParms_SingleDonor1434_QT: Texas A&M University (TAMU) 1.5-hr Human Induced Pluripotent Stem Cell (iPSC)-derived Cardiomyocytes Calcium (Ca+2) Flux Assay for Cardiotoxicity: QT (decay-rise ratio) (AID 2284235; active = hit-call score of the fitted dose curve at least 0.9, where 1 is the maximum)
Procedure, shortened: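 Decay/rise ratio of calcium-flux fluorescence scored after 90 min exposure (37C) of donor 1434 iPSC cardiomyocytes to 0.2–100 uM (0.5% DMSO). Beat-cessation and severe-notch points removed; POD is EC05, a 5% rise over DMSO.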

[17] = CCTE_Mundy_HCI_Cortical_NOG_BPCount: CCTE's Neurite Outgrowth Assay in rat cortical cells for Branch Point Count, Mundy Lab (AID 2284237);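 for AC50: branch points counted about two days after chemical exposure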
Procedure, shortened: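 Measured 50.33 h after dosing, this morphology endpoint uses rat primary cortical cultures labelled for betaIII-tubulin. Branch points are quantified by high-content imaging, with DMSO as negative control and baseline.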

[18] = UKN2_HCS_IMR90_cell_viability: Viability Assessment in the University of Konstanz (UKN) Leist Lab Neural Crest Cell Migration Assay in human induced IMR90 Pluripotent Stem Cells (UKN2) (AID 2284233);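 note: cells exposed to compound for 24 h after a 24 h migration phase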
Procedure, shortened: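 Viability read as calcein-AM fluorescence by high-content imaging, Hoechst co-stain, 30 min. Human iPSC (IMR90) neural crest cells had migrated 24 h into stopper-defined gaps before 24 h chemical exposure. Fitted bidirectionally relative to DMSO.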

[19] = CCTE_Mundy_HCI_Cortical_Synap_Neur_Matur_NeuronCount: CCTE's Synaptogenesis and Neurite Maturation Assay in rat cortical cells for Neuron Count, Mundy Lab (AID 2284242; active = hit-call score of the fitted dose curve at least 0.9, where 1 is the maximum;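 note: neuron number from Hoechst nuclei and MAP2 staining by high-content imaging; hits reduce neuron count versus DMSO baseline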)
Procedure, shortened: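 Rat cortical cultures; AraC DIV 5; chemical dosing + media change DIV 7 to DIV 12 (288.33 h readout). Fix, Hoechst, anti-MAP2/anti-synaptophysin immunostain; HCI neuron count vs DMSO baseline.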

[20] = CCTE_Mundy_HCI_Cortical_NOG_NeuronCount: CCTE's Neurite Outgrowth Assay in rat cortical cells for Neuron Count, Mundy Lab (AID 2284236; active = hit-call score of the fitted dose curve at least 0.9, where 1 is the maximum;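 note: neurons counted by imaging betaIII-tubulin and Hoechst stained cortical cells; cells exposed to compound for about 48 hours before fixation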)
Procedure, shortened: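 Read-out: neuron number by high-content imaging of betaIII-tubulin (Alexa Fluor-488) and Hoechst-labelled rat primary cortical cells.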

Measured: AC50

Tumor necrosis factor (Homo sapiens), sequence (P01375 whole entry, looked up): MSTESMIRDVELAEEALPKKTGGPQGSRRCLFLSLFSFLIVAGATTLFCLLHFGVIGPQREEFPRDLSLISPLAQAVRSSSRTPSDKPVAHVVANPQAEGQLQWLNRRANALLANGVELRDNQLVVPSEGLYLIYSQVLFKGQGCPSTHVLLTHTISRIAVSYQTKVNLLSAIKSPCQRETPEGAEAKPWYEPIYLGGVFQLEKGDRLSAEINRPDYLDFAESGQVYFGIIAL

COP(=O)(O)OC
inactive: [1] | [2] | [3] | [4] | [5] | [6] | [7]

C=CC(=O)OCC(CC)(COC(=O)C=C)COC(=O)C=C
active: [1] 2.61 µM | [2] 2.5 µM | [3] 4.69 µM | [4] 4.87 µM | [5] 2.93 µM | [6] 4.36 µM | [7] 2.87 µM

CCOP(=S)(OCC)SCn1nnc2ccccc2c1=O
inactive: [1] | [2] | [3] | [4] | [5] | [6] | [7]

C=CC(=O)OCC(F)(F)C(F)F
active: [1] 30 µM and 29.8 µM | [2] 44.1 µM and 32.7 µM | [3] 46.7 µM and 44.9 µM | [4] 48.7 µM | [5] 48.8 µM and 46.5 µM | [7] 45.7 µM | [10] 52.2 µM | [11] 30 µM
inactive: [4] | [8] | [9] | [6] | [7] | [10] | [11] | [12] | [13] | [14]

OCC(F)(F)OC(F)(F)C(F)(F)OC(F)(F)C(F)(F)OC(F)(F)F
inactive: [8] | [6] | [7] | [11] | [12] | [14]
active: [1] 50.4 µM and 30 µM | [2] 54.7 µM and 40.5 µM | [3] 39.9 µM and 22.1 µM | [4] 19.7 µM and 23.9 µM | [5] 18.3 µM and 11.5 µM | [10] 58.5 µM and 45.8 µM | [13] 43.8 µM and 44 µM | [14] 45.6 µM

O=C(O)C(F)(F)OC(F)(F)C(F)(F)OC(F)(F)C(=O)O
not listed: [15] | [16] | [17] | [18] | [19] | [20]
inactive: all other assays above

OCC(F)(F)OC(F)(F)C(F)(F)OC(F)(F)C(F)(F)OC(F)(F)CO
active: [2] 41.2 µM | [5] 20.5 µM and 30 µM | [14] 7.09 µM
inactive: [1] | [2] | [3] | [4] | [6] | [7] | [10] | [11] | [12] | [13] | [14]

ClC(Cl)=C(c1ccc(Cl)cc1)c1ccccc1Cl
active: [1] 31.1 µM | [2] 5.1 µM | [3] 4.93 µM | [4] 7.34 µM | [5] 5.45 µM | [6] 9.45 µM | [7] 9.38 µM

CCOP(=S)(S)OCC
inactive: [1] | [2] | [3] | [4] | [5] | [6] | [7]

CCCCC(CC)COP(=O)(Oc1ccccc1)Oc1ccccc1 (stereo unspecified)
inactive: [16] | [17]
active: [1] 20 µM | [2] 11.1 µM | [15] 50 µM | [3] 9.47 µM | [4] 9.45 µM | [5] 8.64 µM | [6] 12.3 µM | [7] 3.97 µM

O=C(O)C=CC(F)(C(F)(F)F)C(F)(F)F
not listed: [15] | [16] | [17] | [18] | [19] | [20]
inactive: all other assays above

O=C(O)C(F)(F)OC(F)(F)C(F)(F)OC(F)(F)F
not listed: [15] | [16] | [17] | [18] | [19] | [20]
inactive: all other assays above

O=C(O)C(F)(OC(F)(F)C(F)(F)C(F)(F)F)C(F)(F)F (stereo unspecified)
active: [1] 6.18 µM | [19] 6.27 µM
inactive: [1] | [2] | [18] | [17] | [3] | [4] | [8] | [9] | [5] | [6] | [7] | [10] | [11] | [12] | [13] | [14]

CC(C)(C)c1ccccc1OP(=O)(Oc1ccccc1)Oc1ccccc1
inactive: [6] | [7]
active: [1] 36.7 µM | [2] 33.7 µM | [20] 26.2 µM | [17] 17.5 µM | [3] 28.3 µM | [4] 25.2 µM | [19] 3.09 µM | [5] 20 µM

COP(N)(=S)OC
inactive: [1] | [2] | [3] | [4] | [5] | [6] | [7]

Cc1ccc2c(c1N)C(=O)c1ccccc1C2=O
inactive: [2] | [3] | [5] | [6] | [7]
active: [1] 20 µM | [4] 1.43 µM

CC(Cl)CN(C)C (stereo unspecified)
active: [2] 20 µM
inactive: [1] | [3] | [4] | [5] | [6] | [7]

CCOP(=S)(NC(C)C)Oc1ccccc1C(=O)OC(C)C (stereo unspecified)
inactive: [1] | [2] | [3] | [4] | [5] | [6] | [7]

N#Cc1c(-c2ccc(Cl)cc2)[nH]c(C(F)(F)F)c1Br
inactive: [6] | [7]
active: [1] 10.8 µM | [2] 0.71 µM | [3] 0.899 µM | [4] 0.63 µM | [5] 0.329 µM

— PubChem BioAssay (EPA / NIEHS)
